# Laboratory results taken from PubChem BioAssay (NCI).
# This is part of a sample that, as a whole, favours compounds with a hit. Of some 83,000 tested, about 20% had one in any assay.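 Treatment: one concentration, 48 hours, 96-well format. Scoring: percent growth, with anything below 10 considered active.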 Unmarked numbers belong to inactive results. Calls of active or inactive are those of the source.
# Experiments:
# Test in all cases: NCI-60 one-dose screen, 48 h (100 = growth as untreated, 0 = no growth, -100 = all killed)
# Conditions in all cases: 10 µM unless noted
# SK-MEL-2 melanoma = system: SK-MEL-2 melanoma
# EKVX NSCLC = system: EKVX NSCLC
# SN12C renal = system: SN12C renal
# UO-31 renal = system: UO-31 renal
# TK-10 renal = system: TK-10 renal
# ACHN renal = system: ACHN renal
# CAKI-1 renal = system: CAKI-1 renal
# A498 renal = system: A498 renal
# CCRF-CEM leukemia = system: CCRF-CEM leukemia
# MOLT-4 leukemia = system: MOLT-4 leukemia
# SR leukemia = system: SR leukemia
# RPMI-8226 leukemia = system: RPMI-8226 leukemia
# OVCAR-8 ovarian = system: OVCAR-8 ovarian
# OVCAR-5 ovarian = system: OVCAR-5 ovarian
# OVCAR-4 ovarian = system: OVCAR-4 ovarian
# SK-OV-3 ovarian = system: SK-OV-3 ovarian
# IGROV1 ovarian = system: IGROV1 ovarian
# OVCAR-3 ovarian = system: OVCAR-3 ovarian
# HS 578T breast = system: HS 578T breast
# NCI/ADR-RES ovarian = system: NCI/ADR-RES ovarian
SMILES,growth (SK-MEL-2 melanoma),growth (EKVX NSCLC),growth (SN12C renal),growth (UO-31 renal),growth (TK-10 renal),growth (ACHN renal),growth (CAKI-1 renal),growth (A498 renal),growth (CCRF-CEM leukemia),growth (MOLT-4 leukemia),growth (SR leukemia),growth (RPMI-8226 leukemia),growth (OVCAR-8 ovarian),growth (OVCAR-5 ovarian),growth (OVCAR-4 ovarian),growth (SK-OV-3 ovarian),growth (IGROV1 ovarian),growth (OVCAR-3 ovarian),growth (HS 578T breast),growth (NCI/ADR-RES ovarian)
CC12CC[C@@H]3[C@]4(C)COC(c5cn[nH]c5-c5cccc(Cl)c5)O[C@@H]4CC[C@@]3(C)[C@@H]1CC(C1=CCOC1=O)O2 (some centres not stated),42.4%,26%,47.9%,16.4%,45.9%,31.3%,45.6%,73.6%,25.5%,12.4%,29.7%,13.8%,38.7%,61.7%,29.1%,62.4%,49.8%,44.5%,46.8%,31.1%
COc1ccc(Cc2nn(CC(=O)N/N=C/c3ccc(F)cc3)c(=O)c3c(C)noc23)cc1,70.5%,29.8%,-0.271% (active),-48% (active),-3.12% (active),-39.4% (active),10.2%,-57.5% (active),70.4%,92.6%,53.2%,64.7%,38.6%,55%,-35.8% (active),-72.1% (active),39.7%,47%,23.1%,38.4%
Cn1cc(-c2nc(N)nnc2-c2c[nH]c3ccc(Br)cc23)c2cccnc21,30.5%,67.4%,49.8%,48.9%,90.4%,50.6%,47.9%,131%,36.1%,27.5%,29.1%,45%,47.9%,80.3%,71.1%,61.8%,46.2%,29.2%,33.9%,78.7%
C#C[C@]1(O)CC[C@H]2[C@@H]3CC=C4c5sc(-c6ccc([N+](=O)[O-])cc6)nc5CC[C@]4(C)[C@H]3CC[C@@]21C,-42.8% (active),-61.6% (active),57%,-44.8% (active),52%,3.11% (active),23.1%,6.18% (active),9.17% (active),10%,1.72% (active),-10.7% (active),11.3%,12.5%,46.5%,53%,26.4%,-25.2% (active),29.6%,25.7%
COc1ccc(/C=C/c2nc3ccccc3c(=O)n2CC(=O)Nc2ccc(OC)cc2)cc1,96%,114%,57.3%,46.9%,48.2%,14%,47.3%,130%,63.6%,78.2%,79.5%,76.4%,59.1%,95.6%,9.1% (active),79.3%,94.2%,62.5%,56.2%,75.7%
CN(C)CCCNC(=O)c1cc(NC(=O)c2cc(NC(=O)c3ccc(/C=C/c4ccccc4)cc3)cn2C)cn1C,60.6%,66.9%,49.3%,66.6%,83.7%,40.3%,34.7%,103%,22.9%,-5.97% (active),-30.3% (active),-0.0203% (active),35.7%,105%,58.4%,88.7%,78.3%,51.6%,94.6%,91.6%
CC(/C=C1\SC(=S)N(CCCC(=O)NC(CC(C)C)C(=O)O)C1=O)=C\c1ccccc1 (configuration not stated),101%,101%,90.2%,64.4%,131%,54.1%,79.5%,145%,89.7%,54.9%,101%,77.6%,87.5%,111%,99.8%,106%,109%,91.3%,97.5%,94.1%
COc1ccc(NC(=O)Cn2c(O)c(N=Nc3ccc(S(N)(=O)=O)cc3)c3ccccc32)cc1,50.6%,62%,60%,84.1%,75.9%,35.2%,27.4%,103%,85.3%,73.6%,83.8%,71.6%,24.5%,65.9%,82.2%,30.3%,34.4%,50.7%,80.7%,93.8%
O=C1NC(=O)c2c1c1c3cc(Br)ccc3[nH]c1c1oc3ccc(F)cc3c21,-58.3% (active),20.7%,-39.1% (active),10.8%,66.7%,-72.5% (active),-64.8% (active),-83.1% (active),2.94% (active),-5.4% (active),4.79% (active),14.8%,-44.7% (active),51.7%,-88% (active),-5.1% (active),-46.9% (active),-33.3% (active),-34.9% (active),10%
COc1ccc(C2=NN(C(C)=O)C(c3ccc(OCc4ccc(Cl)cc4)c(OC)c3)C2)cc1OC (configuration not stated),44.1%,46.3%,43.2%,22.4%,44.1%,42.9%,47.2%,64.9%,50.1%,20.5%,52.4%,37%,43.5%,79.8%,29.4%,84.9%,49%,41.4%,56.3%,56.1%
CSc1ccccc1NC(=O)c1ccc2nn(/C(C#N)=C/c3ccccn3)nc2c1,-67% (active),-98.5% (active),-59.2% (active),-100% (active),-98.4% (active),-99% (active),-87.3% (active),93.7%,-34.7% (active),-22.3% (active),1.1% (active),-41.9% (active),-3.76% (active),-86.8% (active),-55.6% (active),42.9%,-67.9% (active),-87.8% (active),–,2.48% (active)
COc1cc2oc(-c3cccc(NC(=O)[C@H](CC(N)=O)NC(=O)OC(C)(C)C)c3)cc(=O)c2c(OC)c1OC,103%,99.1%,96.9%,80.1%,118%,80.7%,84.5%,93.8%,54.5%,65.1%,58.4%,69.3%,73.3%,95.5%,94.6%,140%,96.9%,105%,83.1%,102%
COc1cc(-c2ccc(/C=N/NC(=O)c3[nH]c4ccc(Br)cc4c3-c3ccccc3)s2)cc(OC)c1OC,104%,73.7%,92.6%,96.9%,106%,75.6%,71.6%,130%,73.2%,79.1%,79%,61.1%,80.7%,101%,93.7%,99.6%,95.6%,107%,–,71.7%
CSc1ccc(NC(=O)c2ccc3nn(/C(C#N)=C/c4ccccn4)nc3c2)cc1,-89.9% (active),-99% (active),-65.7% (active),-99% (active),-94.7% (active),-95.3% (active),-90.9% (active),-33.9% (active),-47.8% (active),-20.4% (active),-6.88% (active),-35.4% (active),-44.2% (active),-87.6% (active),-57.2% (active),-2.79% (active),-87.4% (active),-85% (active),–,-35.7% (active)
COc1cc(-c2nc3ccc(C)cc3[nH]2)ccc1OCc1nnc(-c2ccc(Br)cc2)o1,83%,42.7%,36.2%,43%,33.2%,55.9%,44.6%,89.3%,26.4%,25%,-16% (active),-12.9% (active),28.4%,92.1%,10.6%,59.3%,64.2%,39.1%,-4.08% (active),71.4%
